Where “and” joins values, the source holds several entries; their conditions need not be identical. Identical values can stand only once. Records with an inconclusive call do not appear. Calls of active or inactive are those of the source. Calls follow the shape of the dose curve; as a rule, active = well fitted curve in the direction sought with a large enough effect; inconclusive = small, poorly fitted or top-dose-only effect, or another doubt; inactive = no such curve, though single readings can be large; an effect the other way counts as inactive or inconclusive.
Columns and labels:
[1] = tested on: MCC-13; assay: qHTS assay to identify novel small-molecules to repurpose for Merkel cell carcinoma treatment (AID 1296009); details: MCC and control cell lines, CellTiter-Glo viability, 72 h; series mostly up to 46 µM; also: nearly all actives have a fitted effect of over 60% in size
Method in brief: (§1)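 qHTS format: cells treated with library compounds in DMSO across 8 (NPC) or 11 (MIPE) concentrations. Readout after 72 hr at 37 degree celsius was CellTiter-Glo luminescence.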

[2] = tested on: MCC-26; assay: as above; details: MCC and control cell lines, CellTiter-Glo viability, 72 h; series mostly up to 46 µM
Method in brief: as §1

[3] = tested on: MKL-1; assay: as above; details: MCC and control cell lines, CellTiter-Glo viability, 72 h; series mostly up to 46 µM
Method in brief: as §1

[4] = tested on: MKL-2; assay: as above; details: MCC and control cell lines, CellTiter-Glo viability, 72 h; series mostly up to 46 µM
Method in brief: as §1

[5] = tested on: UISO; assay: as above; details: MCC and control cell lines, CellTiter-Glo viability, 72 h; series mostly up to 46 µM
Method in brief: as §1

[6] = tested on: WaGa; assay: as above; details: MCC and control cell lines, CellTiter-Glo viability, 72 h; series mostly up to 46 µM
Method in brief: as §1

[7] = tested on: C33A; assay: Primary qHTS to identify gynecologic anti-cancer compounds using libraries of approved drugs and bioactive compounds (AID 1345084); details: Gynecologic cancer cell panel viability, ATPlite luminescence, 48 h; series mostly up to 57.5 µM; also: nearly all actives have a fitted effect of over 55% in size
Method in brief: (§2)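 Five-concentration response, 48 h; readout is ATP-driven luciferase luminescence.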

[8] = tested on: CASKI; assay: as above; details: Gynecologic cancer cell panel viability, ATPlite luminescence, 48 h; series mostly up to 57.5 µM
Method in brief: as §2

[9] = tested on: Es-2; assay: as above; details: Gynecologic cancer cell panel viability, ATPlite luminescence, 48 h; series mostly up to 57.5 µM
Method in brief: as §2

[10] = tested on: HeLa; assay: as above; details: Gynecologic cancer cell panel viability, ATPlite luminescence, 48 h; series mostly up to 57.5 µM
Method in brief: as §2

[11] = tested on: Hek293T; assay: as above; details: Gynecologic cancer cell panel viability, ATPlite luminescence, 48 h, control line for the selectivity index; series mostly up to 57.5 µM
Method in brief: as §2

[12] = tested on: JEG-3; assay: as above; details: Gynecologic cancer cell panel viability, ATPlite luminescence, 48 h; series mostly up to 57.5 µM
Method in brief: as §2

[13] = tested on: OV90; assay: as above; details: Gynecologic cancer cell panel viability, ATPlite luminescence, 48 h; series mostly up to 57.5 µM
Method in brief: as §2

[14] = tested on: PA-1; assay: as above; details: Gynecologic cancer cell panel viability, ATPlite luminescence, 48 h; series mostly up to 57.5 µM
Method in brief: as §2

[15] = tested on: SKOV3; assay: as above; details: Gynecologic cancer cell panel viability, ATPlite luminescence, 48 h; series mostly up to 57.5 µM
Method in brief: as §2

[16] = tested on: Tov-21-G; assay: as above; details: Gynecologic cancer cell panel viability, ATPlite luminescence, 48 h; series mostly up to 57.5 µM
Method in brief: as §2

[17] = tested on: Tov112D; assay: as above; details: Gynecologic cancer cell panel viability, ATPlite luminescence, 48 h; series mostly up to 57.5 µM
Method in brief: as §2

[18] = Drug repurposing screens with cells derived from glioblastoma tumor samples (AID 1345199); details: GBM patient neurospheres viability, ATP luminescence, 48 h; also: nearly all actives have a fitted effect of over 40% in size
Method in brief: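 Four patient lines of CD133+ GBM neurospheres were screened at several concentrations; hits were retested in those lines plus three slower-growing GBM lines, using 48-hour treatment and ATP-based viability.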

[19] = tested on: CAOV3; assay: Primary qHTS to identify gynecologic anti-cancer compounds using libraries of approved drugs and bioactive compounds (AID 1345084); details: Gynecologic cancer cell panel viability, ATPlite luminescence, 48 h; series mostly up to 57.5 µM; also: nearly all actives have a fitted effect of over 55% in size
Method in brief: as §2

[20] = at 45.9 µM (top of the series), tumour line B
[21] = at 45.9 µM (top of the series), tumour line D
[22] = at 46 µM (top of the series), tumour line A
[23] = at 46.1 µM (top of the series), tumour line C
% is scaled to controls: 0 for no effect and ±100 for the full control effect.

N[C@H]1C(O)O[C@H](CO)[C@@H](O)[C@@H]1O (some centres not stated)
inactive: Potency [1] | Potency [2] | Potency [3] | Potency [4] | Potency [5] | Potency [6] | Potency [7] | Potency [8] | Potency [9] | Potency [10] | Potency [11] | Potency [12] | Potency [13] | Potency [14] | Potency [15] | Potency [16] | Potency [17] | activity, negative = cell killing [18, 20] -5.64% | activity, negative = cell killing [18, 21] 4.44% | activity, negative = cell killing [18, 22] -25.4% | activity, negative = cell killing [18, 23] -6.46%

OCC(CO)N[C@H]1C[C@](O)(CO)[C@@H](O)[C@H](O)[C@H]1O
inactive: Potency [1] | Potency [2] | Potency [3] | Potency [4] | Potency [5] | Potency [6] | Potency [7] | Potency [19] | Potency [8] | Potency [9] | Potency [10] | Potency [11] | Potency [12] | Potency [13] | Potency [14] | Potency [15] | Potency [16] | Potency [17] | activity, negative = cell killing [18, 20] -9.88% | activity, negative = cell killing [18, 21] 10.9% | activity, negative = cell killing [18, 22] -13.3% | activity, negative = cell killing [18, 23] -4.04%

Cc1cc2c(cc1S(N)(=O)=O)S(=O)(=O)CCC2
inactive: Potency [1] | Potency [2] | Potency [3] | Potency [4] | Potency [5] | Potency [6] | Potency [7] | Potency [8] | Potency [9] | Potency [10] | Potency [11] | Potency [12] | Potency [13] | Potency [14] | Potency [15] | Potency [16] | Potency [17] | activity, negative = cell killing ([18]; at 20 µM (top of the series), tumour line C) 4.86% | activity, negative = cell killing ([18]; at 21.2 µM (top of the series), tumour line B) -8.12% | activity, negative = cell killing ([18]; at 21.2 µM (top of the series), tumour line D) 3.88% | activity, negative = cell killing ([18]; at 21.3 µM (top of the series), tumour line A) -0.554%

C[C@H](NC(CCc1ccccc1)C(=O)O)C(=O)N1CCC[C@H]1C(=O)O (some centres not stated)
inactive: Potency [1] | Potency [2] | Potency [3] | Potency [4] | Potency [5] | Potency [6] | Potency [7] | Potency [19] | Potency [8] | Potency [10] | Potency [11] | Potency [12] | Potency [13] | Potency [14] | Potency [15] | Potency [16] | Potency [17] | activity, negative = cell killing [18, 20] -5.92% | activity, negative = cell killing [18, 21] 1.9% | activity, negative = cell killing [18, 22] -1.54% | activity, negative = cell killing [18, 23] -2.05%

CCCn1cnc2c1c(=O)n(CCCCC(C)=O)c(=O)n2C
inactive: Potency [1] | Potency [2] | Potency [3] | Potency [4] | Potency [5] | Potency [6] | Potency [7] | Potency [8] | Potency [9] | Potency [10] | Potency [11] | Potency [12] | Potency [13] | Potency [14] | Potency [15] | Potency [16] | Potency [17] | activity, negative = cell killing [18, 20] -7.91% | activity, negative = cell killing [18, 21] -10.9% | activity, negative = cell killing [18, 22] -20.8% | activity, negative = cell killing [18, 23] 14.2%

NC(=O)c1ncn([C@@H]2O[C@H](CO)[C@@H](O)[C@H]2O)c1N
inactive: Potency [1] | Potency [2] | Potency [3] | Potency [4] | Potency [5] | Potency [6] | Potency [7] | Potency [8] | Potency [9] | Potency [10] | Potency [11] | Potency [12] | Potency [13] | Potency [14] | Potency [15] | Potency [16] | Potency [17] | activity, negative = cell killing [18, 20] -9.5% | activity, negative = cell killing [18, 21] -4.13% | activity, negative = cell killing [18, 22] -19.7% | activity, negative = cell killing [18, 23] -3.52%

N[C@@H](CSSC[C@H](N)C(=O)O)C(=O)O
inactive: activity change, negative = cytotoxicity [1] 4.94% [at 0.597 µM] | activity change, negative = cytotoxicity [2] 1% [at 0.597 µM] | activity change, negative = cytotoxicity [3] 8.58% [at 0.597 µM] | activity change, negative = cytotoxicity [4] 18.8% [at 0.597 µM] | activity change, negative = cytotoxicity [5] 9.88% [at 0.597 µM] | activity change, negative = cytotoxicity [6] 9.72% [at 0.597 µM] | activity change, negative = cytotoxicity [7] 7.09% [at 0.462 µM] | activity change, negative = cytotoxicity [8] 7.1% [at 0.462 µM] | activity change, negative = cytotoxicity [9] -1.97% [at 0.462 µM] | activity change, negative = cytotoxicity [10] 1.97% [at 0.462 µM] | activity change, negative = cytotoxicity [11] 4.09% [at 0.462 µM] | activity change, negative = cytotoxicity [12] -2.56% [at 0.462 µM] | activity change, negative = cytotoxicity [13] 16.5% [at 0.462 µM] | activity change, negative = cytotoxicity [14] -8.19% [at 0.462 µM] | activity change, negative = cytotoxicity [15] 0% [at 0.462 µM] | activity change, negative = cytotoxicity [16] 3.42% [at 0.462 µM] | activity change, negative = cytotoxicity [17] 1.24% [at 0.462 µM] | activity, negative = cell killing [18, 20] 7.37% | activity, negative = cell killing [18, 21] 8.78% | activity, negative = cell killing [18, 22] 8.9% | activity, negative = cell killing [18, 23] -5.12%

O=C(O)CC(O)C(=O)O (configuration not stated)
inactive: Potency [1] | Potency [2] | Potency [3] | Potency [4] | Potency [5] | Potency [6] | Potency [7] | Potency [19] | Potency [8] | Potency [9] | Potency [10] | Potency [11] | Potency [12] | Potency [13] | Potency [14] | Potency [15] | Potency [16] | Potency [17] | activity, negative = cell killing [18, 20] -10.7% | activity, negative = cell killing [18, 21] -4.49% | activity, negative = cell killing [18, 22] -24.7% | activity, negative = cell killing [18, 23] -13.6%

Cc1cc2nc3c(=O)[nH]c(=O)nc-3n(C[C@H](O)[C@H](O)[C@H](O)CO)c2cc1C
inactive: Potency [1] | Potency [2] | Potency [3] | Potency [4] | Potency [5] | Potency [6] | Potency [7] | Potency [19] | Potency [8] | Potency [9] | Potency [10] | Potency [11] | Potency [12] | Potency [13] | Potency [14] | Potency [15] | Potency [16] | Potency [17] | activity, negative = cell killing [18, 20] -19.3% and -6.89% | activity, negative = cell killing [18, 21] -1.31% and -6.94% | activity, negative = cell killing [18, 22] -12.8% and -5.49% | activity, negative = cell killing [18, 23] -0.108% and 21.1%

From PubChem BioAssay (NCATS)
